G9a inh: blocks human histone lysine methyltransferase G9a; G9a H3K9 monomethylation, AlphaScreen, 2 h; Potency, µM (highest dose often 102 µM), usual class: inhibitors; hit rate 8.8% among 350,000; also: nearly all actives have a fitted effect of over 75% in size
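Compounds were preincubated with 20 nM G9a for 15 min, after which biotinylated H3K9 peptide (500 nM) and SAM (20 uM) started a 2 h room-temperature reaction. Monomethylated product was quantified by antibody-based AlphaScreen chemiluminescence.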
HP1b binding inh: inhibitors of HP1-beta chromodomain binding to methylated histone tails; P83916; AlphaScreen HP1-beta / biotin-H3K9me3 peptide binding; Potency, µM (top dose mostly 114 µM), usual class: inhibitors; hit rate 0.56% among 390,000; also: nearly all actives have a fitted effect of over 70% in size
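Compound inhibition of the preformed complex between 50 nM HP1-beta and 50 nM biotinylated H3K9me3 peptide was read by AlphaScreen. Buffer was PBS pH 7.4 with 0.01% Tween-20. Incubations ran 30 min at room temperature, with 10 ug/mL donor/acceptor beads.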
JMJD2A Tudor: blocks the human JMJD2A Tudor domain. hit rate 4.4% among 390,000. AlphaScreen JMJD2A-Tudor / H3K4me3 peptide binding. Potency, µM (highest dose often 114 µM), usual class: inhibitors. O75164; also: nearly all actives have a fitted effect of over 50% in size
PLK1 PBD inh: PLK1 (human) polo-box domain binding inhibition; P53350; Plk1 PBD binding of FITC phosphopeptide, fluorescence polarization; Potency, µM, hits mostly inhibitors; hit rate 2.8% among 360,000; AID 720504; also: series mostly up to about 57 µM; nearly all actives have a fitted effect of over 65% in size
BAZ2B block: BAZ2B (human) inhibition | Potency, µM (top dose mostly 114 µM), hits mostly inhibitors | AID 504333 | hit rate 4.4% among 360,000 | AlphaScreen BAZ2B-H3K14Ac peptide displacement; also: nearly all actives have a fitted effect of over 60% in size
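Multi-concentration screen (max 110 uM) measuring displacement of acetylated histone H3 peptide from BAZ2B by AlphaScreen, using 50 nM protein, 50 nM peptide and 10 ug/mL streptavidin donor plus Ni-chelate acceptor beads.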
ALOX12 inh: ALOX12 (human) lipoxygenase inhibition; AID 1671190; purified 12hLO, xylenol orange hydroperoxide absorbance; hit rate 1.1% among 580,000; Potency, µM (top dose mostly 108 µM), most hits filed as inhibitors; P18054
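Purified human 12hLO at 150 nM in 25 mM Hepes, 0.01% Triton X-100, pH 7.0, preincubated 15 min at room temperature with compound. Reaction started with 40 uM arachidonic acid, 30 min at room temperature. Hydroperoxide measured by Fe-xylenol orange, 573/405 nm absorbance ratio.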
A number is an active result; n = inactive; u = inconclusive; x = not tested or not shown; ! = a repeat was not active; [ ] = dose if it differs, or a comment. Sampled rows, rich in hits. Any-hit rate of the full collection: about 9%. Calls follow the shape of the dose curve; as a rule, active = well fitted curve in the direction sought with a large enough effect; inconclusive = small, poorly fitted or top-dose-only effect, or another doubt; inactive = no such curve, though single readings can be large; an effect the other way counts as inactive or inconclusive.

SMILES	G9a inh	HP1b binding inh	JMJD2A Tudor	PLK1 PBD inh	BAZ2B block	ALOX12 inh
COc1ccccc1C=NNC(=O)c1ccccc1OCCOc1ccccc1	x	n	n	n	x	n
COc1ccccc1C(C)NC(=O)CN1CCN(c2ccc([N+](=O)[O-])c3cnccc23)CC1 (configuration not stated)	x	x	x	x	x	11µM
Cc1ncc(N=Nc2ccccc2)c(-c2ccccc2)n1	u	32µM	40µM	n	14µM	n
O=C(Nc1cccc(Cl)c1N1CCCC1)c1ccc([N+](=O)[O-])o1	10µM	n	u	n	u	n
CCOC(=O)c1c(OCCO)nn(-c2ccccc2)c1N	n	n	n	n	n	n
O=C(COC(=O)C1CC(=O)N(Cc2ccco2)C1)c1ccc(OC(=O)c2ccco2)cc1 (configuration not stated)	8.9µM	u	35µM	u	25µM	n
CCC(C)(C)C1CCC(NC(=O)N2CCN(c3ccccc3O)CC2)CC1 (configuration not stated)	n	n	79µM	u	n	n
COc1ccc(C(=O)CCN2CCc3cc(OC)c(OC)cc3C2)cc1	12.6µM	n	n	26.7µM	n	n
CC(C)c1c(O)nc(SCc2ccc(F)cc2)[nH]c1=O	n	n	n	n	n	n
CC(C)(C)c1nnc(NS(=O)(=O)c2ccccc2)s1	x	x	x	x	x	n[22.9 µM]
CN1CCN(C2=Cc3ccccc3Sc3cc(F)c(Cl)cc32)CC1	18µM	n	50µM	n	35µM	n
Cc1nc(Nc2ccc(S(N)(=O)=O)cc2)sc1-c1ccccc1	32µM	n	u	n	u	u
CCCCCNC(=O)C(c1ccncc1)n1c(=O)c(-c2ccccc2)nc2ccccc21 (configuration not stated)	x	x	x	n	x	n
CCCOc1cccc(-c2nn(-c3ccccc3)cc2/C=C(\C#N)C(=O)NCCCn2ccnc2)c1	n	u	45µM	n	u	n
O=c1c2sc(-c3ccccc3)cc2nc2n1CCCCC2	x	n	n	n	n	n
CCN(CC)C1Oc2cc3c(cc2C(c2cccc(OC)c2O)C1C)OCO3 (configuration not stated)	x	u	u	n	x	u
COc1ccc(CNC(=O)C(C#N)c2nc3ccccc3nc2N2CCN(C)CC2)cc1 (configuration not stated)	u	u	71µM	n	50µM	n
COc1ccccc1/C=N/NC(=O)c1ccccc1Cl	n	n	n	n	n	n
Cc1cccc(-n2cnc(C(=O)NNC(=S)Nc3ccc(Cl)cc3)c2)n1	8.91µM	n	35.5µM	n	11.2µM	n
Cc1n[nH]c(=S)n1/N=C/c1ccc(-c2ccc(Cl)cc2)o1	x	n	n	n	x	n
COc1ccc2oc(C(=O)Nc3ccccc3N3CCOCC3)c(C)c2c1	45µM	n	n	n	n	n
O=C(NCCCn1ccnc1)/C(=C/c1ccc(Cl)cc1)NC(=O)c1ccccc1	n	n	n	n	50.1µM	n
COc1ccc(CCN(Cc2nc3ccccc3c(=O)[nH]2)C(=O)c2ccco2)cc1OC	n	n	n	n	n	n
CCOCCCN1CC(C(=O)NCCc2ccccc2)CC1=O (configuration not stated)	u	n	n	n	n	n
COc1ccc(OC)c(/C=N/c2oc(-c3ccco3)c(-c3ccco3)c2C#N)c1	31.6µM	u	50.1µM	n	n	u
SMILES	G9a inh	HP1b binding inh	JMJD2A Tudor	PLK1 PBD inh	BAZ2B block	ALOX12 inh
COc1cc(C(=O)N2CCC(c3nc(-c4cccnc4)no3)CC2)cc(OC)c1OC	u	n	n	n	n	n
CNC(=O)CN(c1cccc2ccccc12)S(C)(=O)=O	n[12.7 µM]	n	n[11.4 µM]	n	n	n
Cc1cccc(C(=O)NC(NC(=O)c2cccc(C)c2)c2ccccc2F)c1	x	x	x	x	x	n
O=C1NC(=Nc2ccccc2Cl)S/C1=C\c1ccc(C(=O)O)cc1	n	n	n	n	n	n
CCc1nnc(NS(=O)(=O)c2ccc(NC(=S)NC(=O)c3ccc(OC)cc3)cc2)s1	u	n	n	u	n	8.91µM
COc1ccccc1N1CCN(S(=O)(=O)c2cc3c(cc2C)NC(=O)CO3)CC1	79µM	n	n	n	n	n
O=C(CCS(=O)(=O)c1ccc(Cl)cc1)Nc1ccccc1Br	n	n	n	n	n	n
C=CCn1c(-c2cccc(S(=O)(=O)N(CC)CC)c2)n[nH]c1=S	3.5µM	n	13µM	n	x	u
CC1=C(C(=O)O)N2C(=O)C(NC(=O)c3c(F)cccc3F)C2SC1 (configuration not stated)	45µM	n	n	n	u	u
CCOC(=O)Cc1c(C)c2c(C)[nH]nc2oc1=O	n[12.7 µM]	n	n	n	n	n
O=S(=O)(c1cccc(Cl)c1Cl)N1CCN(C(=S)NCCCN2CCOCC2)CC1	35µM	28µM	1.6µM	u	50µM	u
Cc1cccc(N2CCN(CC(=O)N(C3CCCC3)C3CCS(=O)(=O)C3)CC2)c1C (configuration not stated)	n[2.33 µM]	n	n	n	n	n
Oc1ccc(NC(=S)N=Nc2c(O)[nH]c3ccccc23)cc1	50.1µM	u	u	n	n	u
COC(=O)CSC1=C(C#N)C(c2ccc(Cl)cc2)C(C(=O)OC)C(=O)N1 (configuration not stated)	44.7µM	n	n	26.7µM	n	n
Cc1cccc(NC(=O)CN2C(=S)NC(C)(C)CC2C)c1 (configuration not stated)	20µM	n	n	n	n	u
COc1ccc(-c2cc(C(F)F)n3ncc(C(=O)Nc4cc(C)on4)c3n2)cc1	x	n	n	n	79µM	n
CCCc1c(C(=O)N/N=C(\C)c2cccnc2)nnn1-c1nonc1N	x	x	x	n	x	n
COc1ccc(-c2nnc(SCC(=O)N3CCCCC3)o2)cc1	n	n	n	n	n	n
COc1ccc(NC(=O)CCS(=O)(=O)c2ccc(Br)s2)cc1	17.8µM	n	n	n	u	n
COC(=O)[C@H](Cc1ccccc1)NC(=O)N1CCN(c2ccccc2)CC1	n	n	n	n	n	n
Cc1c(C(=O)N(C)c2ccccc2)sc2nc3n(c(=O)c12)CCCCC3	x	x	x	x	x	n
COc1ccc(C)cc1NC(=O)c1cc(S(=O)(=O)N2CCC(C)CC2)cn1C	n	n	n	x	n	n
CCc1ccc(NC(=S)N(Cc2cccnc2)Cc2ccco2)cc1	n	n	n	n	u	n
O=C(C[n+]1cccc2ccccc21)c1ccc(NC(=O)c2ccccc2)cc1	25µM	n	n	n	n	n
CCOc1ccc(-c2cc(OC(=O)c3ccccc3)c3c(C)oc(C)c3c(=O)c2)cc1	11µM	n	u	x	35µM	u
COc1ccc(C)cc1S(=O)(=O)N(CC(=O)NCc1ccc(Cl)cc1)Cc1ccccc1	n	n	n	n	n	n
Cn1nnc(C(O)CN2CCOCC2)n1 (configuration not stated)	79µM	n	n	n	n	n
CC(=O)NCCc1ccc(C(=O)COC(=O)c2ccc(C)c(O)c2)s1	x	x	x	x	x	n
Cc1cnc(NC(=O)c2csc(NC3CC3)n2)s1	x	x	x	x	x	n

Screens as filed in PubChem.
